Most compounds without a hit are left out; they make up all but 2.6% or so of the library.
Cruzain Triton: qHTS Assay for Promiscuous and Specific Inhibitors of Cruzain (with detergent); 0.43% of 200,000 active; purified cruzain, Z-FR-AMC fluorescence, 0.01% Triton; AID 1478, 2009; Potency, µM, actives largely listed as inhibitors; further: nearly all actives have a fitted effect of over 40% in size
Target sequence (P25779 123-467 limits assumed): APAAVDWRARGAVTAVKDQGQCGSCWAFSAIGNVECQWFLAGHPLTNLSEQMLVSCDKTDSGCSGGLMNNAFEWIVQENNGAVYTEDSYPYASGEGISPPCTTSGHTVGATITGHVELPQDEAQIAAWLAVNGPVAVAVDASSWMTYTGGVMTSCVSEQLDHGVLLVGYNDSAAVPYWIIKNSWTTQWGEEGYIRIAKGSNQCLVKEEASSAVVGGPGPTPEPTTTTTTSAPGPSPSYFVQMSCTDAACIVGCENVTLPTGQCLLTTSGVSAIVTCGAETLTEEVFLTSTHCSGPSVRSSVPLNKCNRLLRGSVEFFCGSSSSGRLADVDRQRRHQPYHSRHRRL
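Enzyme 1.5 nM, Z-FR-AMC 2 uM, NaOAc 100 mM pH 5.5, DTT 5 mM, Triton X-100 0.01%; 15 min RT compound preincubation; kinetic ex360/em450, 60 s delta.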
Cruzain noTriton: qHTS Assay for Promiscuous and Specific Inhibitors of Cruzain (without detergent). Cruzipain (Trypanosoma cruzi), P25779. purified cruzain, Z-FR-AMC fluorescence, no detergent. Potency, µM, hits mostly inhibitors. 2.3% of 200,000 active; further: nearly all actives have a fitted effect of over 40% in size
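Purified cruzain at 1.5 nM, pre-incubated 15 min with compound at room temperature in 100 mM sodium acetate pH 5.5, 5 mM DTT, 0.00005% Triton X-100. Reaction started with 2 uM Z-FR-AMC; AMC fluorescence increase over 60 s gives rate.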
Hits are given with their value; - = inactive; ? = inconclusive. The call rests on the fitted dose curve; in most records, active means well fitted curve in the direction sought with a large enough effect; inconclusive means small, poorly fitted or top-dose-only effect, or another doubt; inactive means no such curve, though single readings can be large; an effect the other way counts as inactive or inconclusive.

SMILES | Cruzain Triton | Cruzain noTriton
CCC(=O)Nc1ncnc2ncn(C(=O)CC)c12 | - | -
CCn1c2ccccc2c2nnc(SCC(=O)c3ccccc3)nc21 | - | ?
COc1ccc(-c2cnc(-c3cccnc3)o2)cc1 | - | -
CCCCC(=O)Nc1nc(C)c(-c2csc(Nc3cc(OC)ccc3OC)n2)s1 | - | ?
Cc1cc(NC(=O)c2ccc3c(c2)N(Cc2cccc(Cl)c2)C(=O)c2ccccc2S3(=O)=O)ccc1Br | - | 3.2µM
COC(=O)c1cc(-c2ccccc2)sc1NC(=O)CN1C(=O)c2ccccc2C1=O | - | 25µM
COc1ccc(Cl)cc1S(=O)(=O)Nc1cccc(-c2ccc(N3CCCC3)nn2)c1 | - | -
CCOc1cc(/C=C/c2cc(C(=O)O)c3ccccc3n2)ccc1O | - | -
BrC/C=C/CBr | - | -
Cc1ccccc1N1CC(C(=O)Nc2nnc(SCC(=O)Nc3nccs3)s2)CC1=O (configuration not stated) | - | -
COc1ccc(C2CC(c3ccccc3)=NN2C(=O)COC(=O)c2cccc(S(=O)(=O)N(C)C)c2)cc1 (configuration not stated) | - | ?
O=C(N/N=C/c1cn(-c2ccccc2)nc1-c1cccs1)c1ccccc1F | - | 32µM
O=C1c2ccccc2C(=O)C12OC(c1ccccc1)C1(C(=O)c3ccccc3C1=O)C2c1cccc([N+](=O)[O-])c1 (configuration not stated) | - | 7.9µM
C=CCCC(=O)Nc1nc(C)c(-c2csc(Nc3cccc(OC)c3)n2)s1 | - | 15.8µM
O=C(NCC(c1ccc(Cl)cc1)N1CCCCC1)c1ccccc1F (configuration not stated) | - | -
N#Cc1c(/N=C/c2cc3ccccc3s2)sc2c1CCC2 | - | 13µM
Cc1ccc(N(CC(=O)Nc2cccc(F)c2)S(=O)(=O)c2cccs2)cc1 | - | -
COCCn1c(C)cc(O)c(C(c2ccc(Cl)cc2)N2CCCCC2)c1=O (configuration not stated) | - | -
N#Cc1cccc(NC(=O)CSc2ccc3c4c(cccc24)C(=O)c2ccccc2-3)c1 | - | 10µM
O=C(Nc1ccc(Br)cc1)c1ccc(N2C(=O)C3CC=C(Cl)CC3C2=O)cc1 (configuration not stated) | - | 20µM
Cn1nc(C(=O)Nc2cccc(C(F)(F)F)c2)c2c1-c1ccccc1S(=O)(=O)C2 | - | -
CCOC(=O)C1=C(O)C(=O)N(c2ccc(S(N)(=O)=O)cc2)C1c1ccc(OC)cc1 (configuration not stated) | - | -
Cc1nc(-c2coc3c(O)c(O)ccc3c2=O)cs1 | - | -
CCN(CC)CCSc1nnc2c3cc(F)ccc3n(CC)c2n1 | 25.1µM | 25.1µM
Cc1ccc2c(CC(=O)Nc3ccc(S(=O)(=O)N4CCCCC4)cc3)coc2c1 | - | 25.1µM
SMILES | Cruzain Triton | Cruzain noTriton
COc1ccc(CCNC(=O)Cn2c(=O)n(-c3cc(OC)c(OC)c(OC)c3)c(=O)c3ccccc32)cc1OC | - | -
Cc1cc(NC(=O)Cn2c(=O)oc3cc(S(=O)(=O)N4CCCC4)ccc32)ccc1Br | - | -
CCOC(=O)c1c(C)oc2ncnc(NCCCN3CCN(c4cc(C)ccc4C)CC3)c12 | - | -
COc1cc(C(=O)Nc2ccc(Oc3ncnc4sc(-c5ccccc5)cc34)cc2)cc(OC)c1OC | - | -
Cc1ccc(Cn2cc(S(=O)(=O)c3ccc(Cl)cc3)c(=O)c3cc(F)ccc32)cc1 | - | ?
CCN1CCN(c2csc3ccc(Br)cc3c2=O)CC1 | - | -
COc1ccc(-c2noc(CNC(=O)COc3cccc(C)c3C)n2)cc1 | - | -
Cc1ccc(S(=O)(=O)NNC(=O)c2cc3cc4ccccc4nc3s2)cc1 | - | -
CC(=O)c1cccc(NC(=O)CCCN2C(=O)COc3ccc(C)cc32)c1 | 17.8µM | ?
CCc1ccc(C(=O)COC(=O)c2cccc(N3C(=O)c4c(C)nc5ccccc5c4C3=O)c2)cc1 | - | 6.31µM
O=[N+]([O-])c1ccc(Cl)c(/C=N/N2CCN(Cc3ccc(Cl)cc3)CC2)c1 | - | -
CCc1nc2ccccc2n1CCCCOc1ccc(C)cc1 | - | -
CCc1cccc2sc(NC(=O)c3ccc(N4C(=O)CCC4=O)cc3)nc12 | - | 7.9µM
COCCn1c(-c2cc(OC)c(OC)c(OC)c2)nc2nc3ccccc3nc21 | - | -
O=C(Cc1ccc(Cl)cc1)Nc1ccc2oc(-c3ccncc3)nc2c1 | - | -
Cc1ccn2c(=O)cc(CSc3nnc(NC(=O)c4ccccc4Cl)s3)nc2c1 | - | -
CC1=Nc2cc(C(=O)NCCc3ccccc3)ccc2Sc2c(C)ccc(C)c21 | - | ?
COc1cccc(NC(=O)C2C3CCC4C(CCC32)C4(Cl)Cl)c1 (configuration not stated) | - | -
Cc1sc2ncnc(Sc3ccccc3C(=O)Nc3ccc(Br)cc3)c2c1C | - | 13µM
CCC1=Nc2cc(C(=O)NC3CCCC3)ccc2Sc2ccc(Cl)cc21 | - | 7.9µM
CCc1ccc(NCc2cc3ccc(OC)cc3n(CC(=O)Nc3c(C)cc(C)cc3C)c2=O)cc1 | - | -
CCOC(=O)c1ccccc1NC1(c2ccc(OC)cc2)C(=O)c2ccccc2C1=O | - | ?
O=C(Nc1noc2ccccc12)c1ccc(F)cc1 | - | -
Cc1ccc(C(=O)Nc2ccc3oc(-c4ccc(C(C)(C)C)cc4)nc3c2)cc1 | - | -
CCCCN(CCCC)S(=O)(=O)c1ccc(NC(=O)c2c(-c3ccccc3)noc2C)cc1 | - | -
SMILES | Cruzain Triton | Cruzain noTriton
CCOC(=O)Nc1ccc(C)cc1C | - | -
COc1ccc(/C=N/c2c(-c3ccc(OC)cc3)nc3n2CCS3)cc1 | - | ?
Cc1ccc(-n2c(=O)c3ccc(C(=O)NCc4ccco4)cc3n(CC(=O)Nc3ccccc3C(F)(F)F)c2=O)cc1 | - | -
CCOc1ccccc1N(CC)C(=O)c1cc2c(=O)n(CC)c3ccccc3c2s1 | - | ?
CCOc1ccc(CNC(=S)N/N=C\c2ccc([N+](=O)[O-])cc2)cc1 | - | 20µM
CCc1nn(-c2cc(Oc3ccccc3)nc(-c3ccccc3)n2)c(N)c1C#N | - | 3.16µM
Cc1ccc(C)c(CN2C(=O)c3ccccc3S(=O)(=O)c3ccc(C(=O)NCCC4=CCCCC4)cc32)c1 | - | 32µM
COC(=O)c1cc(Br)ccc1-c1ccc(/C=N/n2nnnc2N)o1 | - | 12.6µM
COc1cc(NC(=O)CSc2nc(C)c(C)c(C)n2)c(C)cc1[N+](=O)[O-] | - | -
COc1ccc(OC)c(C(=O)c2ccc(C(=O)Nc3cccc4ccccc34)cc2)c1 | - | 25µM
Cn1c(-c2cccc(OCc3ccccc3)c2)nc2c1c(=O)[nH]c(=O)n2Cc1ccccc1 | - | 7.94µM
CCC(=O)Nc1cccc(NC(=O)c2ccc(C)c([N+](=O)[O-])c2)c1 | - | -
Cc1cc(/C=C2/C(=N)N3C(c4ccccc4)=CSC3=NC2=O)c(C)n1-c1ccccc1 | - | 3.98µM
CC1CC2C3CCC4=CC(=O)C=C[C@@]4(C)[C@]3(F)C(O)C[C@]2(C)[C@]1(O)C(=O)COP(=O)(O)O (some centres not stated) | - | -
COc1cc(C2SCCCCCCCCCCSC(c3ccc(O)c(OC)c3)SCCCCCCCCCCS2)ccc1O (configuration not stated) | - | -
CC(C)c1ccc(/C=C/C(=O)NC2CCCCC2)cc1 | - | -
CCc1cc(=O)[nH]c(SCc2nc(-c3cccc(Cl)c3)no2)n1 | - | -
CCN(CC)C(=O)c1sc2c(c1C)c(=O)n(-c1ccccc1)c(=O)n2CC(=O)N(CC)c1cccc(C)c1 | - | -
CCOc1ccccc1NC(=S)NC(=O)CCCOc1ccc(Cl)cc1Cl | - | 20µM

Screening data deposited in PubChem by National Center for Advancing Translational Sciences (NCATS).
